The results in this text go back to PubChem BioAssay (NCI).

The structures appear in SMILES notation. This is part of a sample that, as a whole, favours compounds with a hit. Of some 83,000 tested, about 20% had one in any assay.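 Treatment: one concentration, 48 hours, 96-well format. Scoring: percent growth, with anything below 10 considered active.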 Values without a mark were called inactive. Activity calls are given as the source filed them.

This test has as its system SK-MEL-2 melanoma. The test can be described thus: NCI-60 one-dose screen, 48 h (100 = growth as untreated, 0 = no growth, -100 = all killed). Particulars: 10 µM unless noted. The method, then:
Growth inhibition of the SK-MEL-2 human tumor cell line is measured as a screen for anti-cancer activity. Cells are grown in 96 well plates and exposed to the test compound for 48 hours. Compounds are tested at a single concentration, which is 10^-5 M for most compounds. The reported endpoint is percent growth (GI% or GIPRCNT), where numbers from 0 - 100% represent growth inhibition, and numbers from -100% - 0 represent cell death. For example, a value of 40 represents 60% growth inhibition. A value of 0 means no net growth occurred over the course of the experiment. A value of -40 indicates 40% of cells at the beginning of the experiment died by the end of the experiment. A value of -100 means all cells are dead at the end of the experiment.
NCI-60 Human Tumor Cell Lines Screen was performed using the standard one-dose NCI protocol, which is described in more detail at https://dtp.cancer.gov/discovery_development/nci-60/default.htm.
Compounds with GIPRCNT values below 10 were considered active. Activity score was based on GIPRCNT using the following formula: […]
Score is 0 for GIPRCNT values of 100 or above, 50 for GIPRCNT values of 0, and 100 for GIPRCNT values of -100.
Turning to `Cc1nc2c(O)cccc2cc1CO`, the growth was 122%.
Take `Cc1nn(-c2ccccc2)c(Cl)c1C(CC(=O)c1ccc(Cl)cc1)CC(=O)c1ccc(Cl)cc1`: the growth was 89.1%.
As for `ClC1=C(Cl)C(=C2C(Cl)=C(Cl)C(Cl)=C2Cl)C(Cl)=C1Cl`, the figure is 95.8%; as for `S=C1SCN(Cc2ccccc2)CN1Cc1ccco1`, 81.1%; as for `O=C1Cc2cc(CCN3CCN(CCOCCO)CC3)c(Cl)cc2N1Cc1ccc(-c2ccccc2-c2nn[nH]n2)cc1`, 81.1%.
Regarding `O=[N+]([O-])c1ccc(N/N=C\c2ccccc2[N+](=O)[O-])nc1`, the growth is 95.6%.
For `COc1cc(C(=O)/C=C/c2cccnc2Nc2ccccc2)cc(OC)c1OC`, the growth was -56.5% (active).
As for `COc1ccc(-c2cncn2-c2ccc(-c3nc4cc(OC)c(OC)c(OC)c4s3)cc2)cc1N`, the growth was 7.6% (active).
As to `CC/C(=C\c1ccc(N(C)C)cc1)c1ccncc1`, the growth was 49.9%.
On to `CCOC(=O)C1=C(C)N2C(=NC3=C(CCC/C3=C\c3ccc(Cl)cc3)C2c2ccc(Cl)cc2)S1` (stereo not given), for which the growth is 76.6%.
For the molecule `Fc1ccc(-c2nc(Nc3ccc(-c4nc5ccccc5[nH]4)cc3)nc(N3CCOCC3)n2)cc1`, the growth is -71.3% (active).
For `Cc1ccc(C(=O)Nc2ccc(Cl)cc2C(=O)NCc2ccccc2)cc1`, the growth was 51.7%.
`O=c1[nH]c(Cl)nc2c1cnn2-c1ccccc1`: the growth is 103%.
For the molecule `CN(C)c1ccc(/C=C\c2ccnc3ccccc23)cc1`, the growth was 18.7%.
For `Nc1nc(SCC2(CCl)COC2)c2[nH]cnc2n1`, the growth is 97.1%.
The figure for `O=Cc1c[nH]c2ccc(NC(=O)OCc3ccccc3)cc12` is -19.1% (active).
`Oc1ccc(Cc2ccc(O)c(C3CC(c4ccc(Cl)cc4)=NN3)c2)cc1C1CC(c2ccc(Cl)cc2)=NN1` (stereo not given): the growth was -10.8% (active).
As to `CCCCCCCC/C=C\CCCCCCCCOc1ccccc1CC(=O)NCC[N+]1(C)CCCC1`, the growth is 106%.
The figure for `COc1ccc(-c2nn(-c3ccccc3)cc2/C=C2\SC(=S)N(CCc3ccc(O)cc3)C2=O)cc1` is 95%; for `Cc1cc2c(C#N)n3c(c2cc1C)C(=O)C(c1ccccc1)Oc1ccccc1-3` (stereo not given) it is 45.2%.
As for `CN(C(=O)c1ccccc1)N(C)C(=O)c1ccccc1`, the figure is 106%.
Turning to `O=C1/C(=C/c2ccc([N+](=O)[O-])o2)Oc2ccc(Cl)cc21`, the growth is -45.6% (active).
With `C[n+]1c2ccccc2c(Nc2ccc(N3CCCCC3)cc2)c2[nH]c3ccccc3c21`, the growth was -97.9% (active).
Take `COc1cc2c(C#N)n3c(c2cc1OC)C(=O)C(c1ccccc1)Oc1ccccc1-3` (stereo not given): the growth was 64.8%.
Turning to `CC(C)(C)c1ccc(C(O)CCCN2CCC(C(O)(c3ccccc3)c3ccccc3)CC2)cc1` (stereo not given), the growth was -76.1% (active).
As for `COc1cc(Oc2cc(-c3cccnc3)ccc2NC(=O)Nc2ccc(F)cc2F)cc(OC)c1OC`, the figure is 112%.
As for `c1ccc(-n2nnnc2-c2cccc3ccccc23)cc1`, the figure is 23.8%; as for `COc1ccc2c3c(c(OCCCN(C)C)nc2c1)-c1ccc(Cl)cc1C3=O`, 72.5%; as for `CN(CC(=O)N(Cc1ccc(C2CCCCC2)cc1)c1ccc(C(=O)O)cc1)S(=O)(=O)c1c(F)c(F)c(F)c(F)c1F`, -31.7% (active).
For the molecule `N#Cc1c(N2CCOCC2)nc2sc3cc(Cl)ccc3n2c1=N`, the growth was 103%.
Turning to `COc1ccc(CCN2CCCN3C2=Nc2ccccc2S3(=O)=O)cc1`, the growth is 51.9%.
As for `Oc1[nH]c2ccccc2c1/C=c1/ccc2c(c1)N=C(c1cc(F)cc(F)c1)N=2`, the figure is 41.2%.
For `N=c1ccn2c(n1)O[C@@H]1[C@@H](O)[C@H](CO)O[C@@H]12`, the growth was 82.7%.
Consider `O=C1OCC/C1=C\OCCCO/C=C1\CCOC1=O`, for which the growth is 104%.
The figure for `Cc1nn(-c2ccccc2)c2nc3c(nc12)C(=O)CCC3` is 90%; for `C/C(=N/N=C(N)N)c1ccc(N)cc1` it is 154%.
The figure for `COc1cccc(CCC2C(=O)CCCC2=O)c1` is 112%; for `CCn1c2ccccc2c2ccc(C(C)=O)cc21` it is 112%.
As for `CCOc1cc(C(C)(C)C)ccc1C1=N[C@H](c2ccc(Cl)cc2)[C@H](c2ccc(Cl)cc2)N1C(=O)N1CCN(CC#Cc2cccc3c2CN([C@@H]2CCC(=O)NC2=O)C3=O)CC1`, the growth was 44.9%.
The figure for `NC(=O)SCC(=O)Nc1ccccc1-c1ccccc1` is 88.9%.
